# Dicer inh = human Dicer pre-microRNA cleavage inhibition; cat-ELCCA pre-miR-21 Dicer processing, chemiluminescence; stronger effect = higher value; z-score at 25 µM; AID 1347074; Q9UPY3; 47,000 tested, 6% active; in the data active = z-score above about 3, passing the limit was not always enough;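 also: plate controls were vehicle for no effect and no enzyme for full effect; higher signal means more uncleaved substrate so more Dicer inhibition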
# Target sequence (Q9UPY3 whole entry, looked up): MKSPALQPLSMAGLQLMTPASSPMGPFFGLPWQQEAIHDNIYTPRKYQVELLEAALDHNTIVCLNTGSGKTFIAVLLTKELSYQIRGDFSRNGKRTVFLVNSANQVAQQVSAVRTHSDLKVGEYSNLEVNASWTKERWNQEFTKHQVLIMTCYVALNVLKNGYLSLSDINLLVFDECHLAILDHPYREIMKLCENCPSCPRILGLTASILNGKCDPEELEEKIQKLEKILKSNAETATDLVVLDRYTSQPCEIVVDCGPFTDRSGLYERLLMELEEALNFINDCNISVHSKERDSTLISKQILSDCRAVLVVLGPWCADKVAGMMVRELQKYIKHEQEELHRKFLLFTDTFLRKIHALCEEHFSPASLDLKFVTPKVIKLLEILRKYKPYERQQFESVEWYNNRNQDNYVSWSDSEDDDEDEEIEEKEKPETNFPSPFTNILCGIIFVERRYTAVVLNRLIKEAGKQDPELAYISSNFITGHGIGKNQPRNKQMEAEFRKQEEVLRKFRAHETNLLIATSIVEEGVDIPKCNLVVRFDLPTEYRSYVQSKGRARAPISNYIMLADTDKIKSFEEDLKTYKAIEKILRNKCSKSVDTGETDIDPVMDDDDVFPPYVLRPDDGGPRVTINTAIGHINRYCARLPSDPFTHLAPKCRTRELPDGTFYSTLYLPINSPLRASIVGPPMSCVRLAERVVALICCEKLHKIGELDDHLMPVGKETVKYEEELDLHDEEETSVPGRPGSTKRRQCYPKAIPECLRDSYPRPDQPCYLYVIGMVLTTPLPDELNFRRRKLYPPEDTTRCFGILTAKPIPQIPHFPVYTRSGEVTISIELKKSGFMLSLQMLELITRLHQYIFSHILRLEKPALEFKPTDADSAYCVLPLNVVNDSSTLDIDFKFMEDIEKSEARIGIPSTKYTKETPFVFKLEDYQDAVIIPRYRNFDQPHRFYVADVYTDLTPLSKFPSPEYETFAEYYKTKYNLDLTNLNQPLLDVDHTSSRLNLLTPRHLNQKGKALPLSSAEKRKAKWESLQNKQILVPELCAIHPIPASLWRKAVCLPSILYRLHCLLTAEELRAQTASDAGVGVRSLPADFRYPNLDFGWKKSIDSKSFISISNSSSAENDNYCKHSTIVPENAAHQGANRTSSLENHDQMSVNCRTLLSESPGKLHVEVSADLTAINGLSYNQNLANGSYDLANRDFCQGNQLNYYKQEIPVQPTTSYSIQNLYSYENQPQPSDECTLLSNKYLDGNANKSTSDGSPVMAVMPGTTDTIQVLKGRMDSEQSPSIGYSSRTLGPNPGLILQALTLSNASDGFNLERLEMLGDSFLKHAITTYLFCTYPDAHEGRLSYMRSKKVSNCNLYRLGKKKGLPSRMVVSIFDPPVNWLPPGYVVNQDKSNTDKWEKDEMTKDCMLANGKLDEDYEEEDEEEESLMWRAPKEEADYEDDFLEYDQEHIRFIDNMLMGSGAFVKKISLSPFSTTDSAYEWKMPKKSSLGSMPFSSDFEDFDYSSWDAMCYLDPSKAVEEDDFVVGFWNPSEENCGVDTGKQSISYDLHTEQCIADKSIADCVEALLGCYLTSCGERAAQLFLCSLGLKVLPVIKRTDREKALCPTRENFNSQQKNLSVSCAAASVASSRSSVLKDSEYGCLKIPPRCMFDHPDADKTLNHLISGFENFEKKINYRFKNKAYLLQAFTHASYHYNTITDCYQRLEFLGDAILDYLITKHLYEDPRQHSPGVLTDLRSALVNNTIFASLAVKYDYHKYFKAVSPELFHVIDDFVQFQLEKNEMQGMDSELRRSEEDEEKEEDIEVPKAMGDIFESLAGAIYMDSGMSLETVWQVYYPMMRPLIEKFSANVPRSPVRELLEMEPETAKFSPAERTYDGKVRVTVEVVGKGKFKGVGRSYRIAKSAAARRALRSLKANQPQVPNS
# * = called active by the depositor. This is one part of a sample in which hits are shown more often than they occur.
SMILES,Dicer inh
CCCCCOCC1CC2(CC(C)(c3csc(Nc4ccccc4)n3)OC2=O)C(=O)O1 (stereo unspecified),-0.43
Nc1nc2c(nc(N3CCCC3)n2[C@H]2O[C@@H](CO)[C@H](O)[C@@H]2O)c(=O)[nH]1,-1.6
CCCC(=O)N(c1ccc2oc(=O)sc2c1)S(=O)(=O)c1ccc(Br)cc1,1.1
Cn1c(=O)cc2c3c(c(NS(=O)(=O)c4ccc(Cl)cc4)ccc31)C(=O)c1ccccc1-2,1.1
COc1ccc2c(c1)c(=O)oc1c(C)c3occ(-c4ccc(F)cc4)c3cc12,-0.64
CC(=O)N(c1ccccc1)C1CC(C)N(C(=O)c2cccs2)c2ccccc21 (stereo unspecified),0.83
Cc1cc(C)nc(NS(=O)(=O)c2ccc(NCc3cc(Br)ccc3O)cc2)n1,10
CCOc1ccc(C(c2c[nH]c3ccccc23)c2c[nH]c3ccccc23)cc1,3.4*
Cc1cc(C)cc(NC(=O)Nc2cc(C(C)(C)C)nn2C)c1,-1.1
CCCOc1ccc(Oc2nc(NCC)cc(NC(C)(C)C)n2)nn1,0.84
COC(=O)CN(c1nc(C)cc(OC)n1)S(=O)(=O)c1ccccc1,0.86
CCCS(=O)(=O)c1c(S(=O)(=O)CCC)c2ccccn2c1C(=O)OC,0.22
Cc1ccc(N2C(=O)c3ccccc3C2C(=O)c2cc(C)ccc2O)cc1 (stereo unspecified),11*
O=C1c2cc3ccccc3cc2C(=O)C1c1ccccc1,4*
O=S(=O)(Nc1cccc(-c2cn3ccccc3n2)c1)c1ccc(Br)cc1,4.4*
O=[N+]([O-])c1ccccc1-c1ncc2ccccn12,-0.04
CCOC(=O)c1cnn(-c2nc(-c3ccc(C#N)cc3)cs2)c1C(F)(F)F,0.28
O=C(Nc1nc2ccccc2c(=O)s1)c1ccco1,-0.49
COc1ccc(N2C(=O)CSC2c2ccc(Br)cc2)cc1 (stereo unspecified),1.3
O=C(CCCN1CCN(c2ccccn2)CC1)c1ccc(F)cc1,1.2
C=CCNC(=S)NNC(=O)c1sc2nnc(-c3ccccc3)c(-c3ccccc3)c2c1N,16
OC(CN1CCN(Cc2ccc3c(c2)OCO3)CC1)Oc1ccc(C(F)(F)F)cc1 (stereo unspecified),-2.7
CCOC(=O)c1cnn(-c2ccc(Cc3ccc(-n4ncc(C(=O)OCC)c4C)cc3)cc2)c1C,-0.43
COc1cccc(NC(=S)Nc2ccc(OC)c(OC)c2)c1,0.85
Cn1c(=O)c2cn(C(C)(C)C)cc2n(C)c1=O,0.48
SMILES,Dicer inh
C=CCN1C(=O)C2(/C(=C(/O)c3ccccc3)C(=O)C(=O)N2CCCN(C)C)c2ccccc21 (stereo unspecified),4*
CC(C)C(NC(=O)OCC1c2ccccc2-c2ccccc21)C(=O)O (stereo unspecified),-1.3
CCN(CC)CCCC(C)Nc1nc(C)nc2cc(Cl)ccc12 (stereo unspecified),-0.22
Nc1ccc2nc(CCCc3nc4ccccc4s3)[nH]c2c1,-1.4
Cc1c(C(=O)CSc2nccc(-c3cccs3)n2)sc2ccc(Cl)cc12,-0.9
COc1ccc(Cl)cc1NC(=O)Nc1sccc1-c1nc2ccccc2s1,5.1*
CC(C)(C)c1ccc(C(=O)/C=C2\NC(=O)CS2)cc1,-2.3
CS(=O)(=NC(=S)NC(=O)Oc1ccccc1)c1ccccc1 (stereo unspecified),1.7
FC(F)(F)c1cccc(-n2cccc2)c1,1.3
COc1ccc(OC)c(Nc2nc3nonc3nc2Nc2cccc(Br)c2)c1,2
COc1ccc(S(=O)(=O)O/N=C(\C)c2ccc(F)c(F)c2)cc1OC,-0.66
CCCOc1ccc(C2C(C(=O)OCCOC)=C(C)N=C3SCCC(=O)N32)cc1 (stereo unspecified),-0.75
O=C1Sc2ccc(S(=O)(=O)Nc3ccc(Br)cc3)c3cccc1c23,3.3*
COc1ccc(OC)c(CN2CCN(S(=O)(=O)c3ccc4ccccc4c3)CC2)c1,1.9
CSc1nnc2c(n1)OC(c1ccc(OCC(=O)O)cc1)Nc1ccccc1-2 (stereo unspecified),0.76
O=C(O)CC(C(=O)O)c1c[nH]c2ccccc12 (stereo unspecified),0.21
CCOc1ccccc1C(c1c(C)[nH][nH]c1=O)c1c(C)[nH][nH]c1=O,-6.8
COc1cccc(-c2ccc(-c3noc(C)n3)c(OC)n2)c1,0.96
CCOc1ccc(S(=O)(=O)n2c(C)nc3ccccc32)c2ccccc12,0.22
COc1cccc(C2N(Cc3ccccc3)CCN2Cc2ccccc2)c1O,-0.01
COc1cccc(CN2CCN(Cc3c[nH]c4ccccc34)CC2)c1OC,3.4*
CC(C)OC(=O)c1cccc(C(=O)Oc2ccc(Br)cc2)n1,4.4*
COCCCN1C(=O)C(=O)/C(=C(/O)c2ccc(C)cc2)C1c1ccc(C(C)C)cc1 (stereo unspecified),-0.97
CCOC(=O)c1c(NC(=O)Cn2nc(C(F)(F)F)c3c2CCCC3)sc(C)c1C,-3.8
O=C(Oc1ccc(Cl)c2cccnc12)N1CCOCC1,-1.1
COc1ccc(CCN=Cc2ccc(Oc3nccc(C(F)(F)F)n3)cc2)cc1OC,0.19
O=C1c2cc(S(=O)(=O)NC3CCCCC3)cc([N+](=O)[O-])c2-c2c1cc(S(=O)(=O)NC1CCCCC1)cc2[N+](=O)[O-],1.2

# Assay outcomes deposited in PubChem BioAssay by Center for Chemical Genomics, University of Michigan.
